Source: PubChem BioAssay
Activity calls are given as the source filed them.

Experiments:
[1] = optical density shifts of acrAB sulA E. coli – strain DRC41, OD650, 48 h, E. coli filamentation inducer project, primary screen (AID 1152); conditions: higher = more signal, called active from +8 up or from −8 down;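 note: E. coli MC1000 strain DRC41 lacking acrAB efflux pump and sulA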
[2] = probe aLefty1 binding on compound microarray – biochemical, small-molecule microarray, 635/667 nm fluorescence, primary screen (AID 1153); conditions: higher = more signal;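 note: score merges spot fluorescence with signal-to-noise ratio from the scanned slide images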
[3] = plasmodial surface anion channel blockers, osmotic lysis – cell-based, P. falciparum Indochina, OD700, 1 h, primary screen (AID 1154); conditions: P. falciparum Indochina infected RBC osmotic lysis, higher = more signal, called active from +8 up or from −8 down
[4] = plasmodial surface anion channel blockers, osmotic lysis – cell-based, P. falciparum Indochina, OD700, 2 h, primary screen (AID 1155);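 note: lysis reports solute entry through the parasite surface anion channel PSAC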; conditions: P. falciparum Indochina infected erythrocytes, higher = more signal, called active from +8 up or from −8 down
[5] = changes in parasitized red cell lysis, either direction – P. falciparum Indochina, OD700, 3 h, PSAC antagonist project, primary screen (AID 1156); conditions: P. falciparum-infected erythrocytes, osmotic lysis, higher = more signal, called active from +8 up or from −8 down
[6] = plasmodial surface anion channel blockers, osmotic lysis – cell-based, P. falciparum Indochina, OD700, 18 h, primary screen (AID 1157); conditions: P. falciparum Indochina infected erythrocytes, osmotic lysis OD700, 18 h; higher = more signal, called active from +8 up or from −8 down
[7] = S6 kinase pathway phospho-S6 level changes – cell-based, A549, cytoblot, luminescence, serum-stimulated, primary screen (AID 1158); conditions: 5 h, higher = more signal;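 note: serum-stimulated A549 lung adenocarcinoma cells; signal is phosphorylated S6 detected by cytoblot immunostaining with HRP secondary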
[8] = biological target: NADPH oxidase 2 (Homo sapiens) (UniProt P04839); experiment: compounds shifting NOX2 Amplex Red fluorescence – cell-based, HEK293-NOX2, PMA-stimulated, NOX inhibitor project, primary screen (AID 1159); conditions: 45 min, higher = more signal, called active from +8 up or from −8 down; note: test concentration not given here
[9] = biological target: NADPH oxidase 4 (Homo sapiens) (UniProt Q9NPH5); experiment: compounds shifting NOX4 Amplex Red fluorescence – cell-based, HEK293-NOX4, tetracycline-induced, NOX inhibitor project, primary screen (AID 1160); conditions: HEK293-NOX4, Amplex Red H2O2 fluorescence, 45 min; higher = more signal, called active from +8 up or from −8 down
[10] = biological target: NADPH oxidase 5 (Homo sapiens) (UniProt Q96PH1); experiment: compounds shifting NOX5 Amplex Red fluorescence – cell-based, HEK293-NOX5, NOX inhibitor project, primary screen (AID 1161); conditions: HEK293-NOX5, ionomycin, 45 min, higher = more signal
Sequence of NADPH oxidase 5 (Homo sapiens) (Q96PH1 whole entry, looked up): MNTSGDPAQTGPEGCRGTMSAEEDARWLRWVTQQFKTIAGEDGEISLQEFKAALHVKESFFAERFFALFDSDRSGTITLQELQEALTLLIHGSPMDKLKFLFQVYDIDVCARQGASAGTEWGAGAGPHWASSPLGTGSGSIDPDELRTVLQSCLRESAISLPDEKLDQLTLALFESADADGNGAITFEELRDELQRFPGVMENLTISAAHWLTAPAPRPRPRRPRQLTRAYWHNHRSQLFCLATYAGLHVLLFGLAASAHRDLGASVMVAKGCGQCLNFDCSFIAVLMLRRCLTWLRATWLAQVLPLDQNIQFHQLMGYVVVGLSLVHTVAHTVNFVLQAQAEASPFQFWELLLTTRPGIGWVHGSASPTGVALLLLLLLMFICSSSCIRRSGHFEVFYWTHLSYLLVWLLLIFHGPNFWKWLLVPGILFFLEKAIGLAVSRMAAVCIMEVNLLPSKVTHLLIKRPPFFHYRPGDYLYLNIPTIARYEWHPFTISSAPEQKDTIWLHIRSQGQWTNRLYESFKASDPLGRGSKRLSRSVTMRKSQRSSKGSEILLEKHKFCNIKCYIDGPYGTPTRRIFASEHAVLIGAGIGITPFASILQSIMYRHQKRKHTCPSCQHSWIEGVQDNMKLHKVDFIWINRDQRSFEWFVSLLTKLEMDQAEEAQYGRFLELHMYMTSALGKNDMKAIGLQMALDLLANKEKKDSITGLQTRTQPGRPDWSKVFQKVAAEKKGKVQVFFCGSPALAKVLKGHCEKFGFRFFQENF

Sequence of NADPH oxidase 4 (Homo sapiens) (Q9NPH5 whole entry, looked up): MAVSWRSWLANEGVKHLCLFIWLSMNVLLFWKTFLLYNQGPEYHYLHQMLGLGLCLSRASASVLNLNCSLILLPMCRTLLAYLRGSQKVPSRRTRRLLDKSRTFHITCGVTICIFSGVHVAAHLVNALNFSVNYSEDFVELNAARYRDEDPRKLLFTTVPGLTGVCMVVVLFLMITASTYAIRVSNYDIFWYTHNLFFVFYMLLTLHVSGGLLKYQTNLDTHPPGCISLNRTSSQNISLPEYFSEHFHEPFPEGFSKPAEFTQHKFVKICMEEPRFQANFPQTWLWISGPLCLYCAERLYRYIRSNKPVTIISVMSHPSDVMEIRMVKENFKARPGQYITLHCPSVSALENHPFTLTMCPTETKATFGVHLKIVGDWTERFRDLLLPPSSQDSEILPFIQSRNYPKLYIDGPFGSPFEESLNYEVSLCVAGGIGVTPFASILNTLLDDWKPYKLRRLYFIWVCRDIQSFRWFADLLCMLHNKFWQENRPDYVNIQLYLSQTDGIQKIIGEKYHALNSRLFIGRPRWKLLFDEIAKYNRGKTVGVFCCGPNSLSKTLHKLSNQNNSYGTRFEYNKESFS
Sequence of NADPH oxidase 2 (Homo sapiens) (P04839 whole entry, looked up): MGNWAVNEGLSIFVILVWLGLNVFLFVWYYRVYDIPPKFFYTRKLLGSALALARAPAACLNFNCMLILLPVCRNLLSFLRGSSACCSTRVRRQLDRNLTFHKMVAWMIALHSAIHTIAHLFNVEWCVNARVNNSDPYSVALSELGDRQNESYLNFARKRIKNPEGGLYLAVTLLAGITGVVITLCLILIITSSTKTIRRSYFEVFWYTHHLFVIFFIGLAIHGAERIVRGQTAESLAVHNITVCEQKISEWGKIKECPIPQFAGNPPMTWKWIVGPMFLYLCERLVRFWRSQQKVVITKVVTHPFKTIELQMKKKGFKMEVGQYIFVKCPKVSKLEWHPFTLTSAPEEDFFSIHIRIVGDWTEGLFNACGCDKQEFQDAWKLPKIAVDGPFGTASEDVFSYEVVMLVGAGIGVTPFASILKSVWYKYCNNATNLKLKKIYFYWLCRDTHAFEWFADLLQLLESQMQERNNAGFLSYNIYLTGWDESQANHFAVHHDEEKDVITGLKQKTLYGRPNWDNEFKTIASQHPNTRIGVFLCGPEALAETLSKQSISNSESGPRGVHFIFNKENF

Compound	z-score [1]	composite z-score [2]	z-score [3]	z-score [4]	z-score [5]	z-score [6]	z-score [7]	z-score [8]	z-score [9]	z-score [10]
CCCCC=C[C@@H](NC(=O)CCc1ccccc1)c1ccccc1	-2.27 (inactive)	0.396	1.36 (inactive)	0.592 (inactive)	-0.985 (inactive)	1.28 (inactive)	-0.0113	-0.753 (inactive)	-0.487 (inactive)	0.736
CCCC[C@@H](O)C1=C(COc2ccccc2)Cn2c(=O)n(-c3ccccc3)c(=O)n2[C@H]1CO	2.85 (inactive)	-0.275	2.58 (inactive)	-0.478 (inactive)	-0.34 (inactive)	-2.27 (inactive)	0.814	-0.809 (inactive)	0.33 (inactive)	-0.235
COCCOC(=O)N1C(=O)[C@@]2(c3cc(C#Cc4ccc(OC)cc4)ccc31)[C@H](C(=O)N1CCc3cc(OC)c(OC)cc3C1)[C@H]1C(=O)O[C@H](c3ccccc3)[C@H](c3ccccc3)N1[C@@H]2c1ccc(OCCO)cc1	0.59 (inactive)	0.0391	6.15 (inactive)	2.99 (inactive)	1.69 (inactive)	1.42 (inactive)	0.228	-0.306 (inactive)	-1.58 (inactive)	-0.623
COC(=O)c1ccc(OC)c(/C=C\CC(CCc2ccccc2)OC(C)=O)c1 (stereo not given)	-0.601 (inactive)	-0.456	8.9 (active)	0.865 (inactive)	-0.297 (inactive)	0.0093 (inactive)	-0.0781	-0.135 (inactive)	0.424 (inactive)	-0.983
C=C(CCCC)/C(=C/C[C@@H](OC(=O)c1ccncc1)c1ccccc1OCCO)c1cc(C(=O)OC)ccc1OC	0.504 (inactive)	0.282	28 (active)	17.5 (active)	3.94 (inactive)	2.07 (inactive)	0.761	1.08 (inactive)	-0.25 (inactive)	-1.62
CCCNC(=O)[C@@]1(Sc2ccc(C)cc2)CC(=O)N(Cc2ccccc2)[C@@H]1c1ccc(CO)cc1I	-0.383 (inactive)	-0.0573	6.23 (inactive)	0.815 (inactive)	-0.713 (inactive)	0.206 (inactive)	-0.374	1.04 (inactive)	-1.94 (inactive)	1.79
NC(=O)[C@H]1[C@@H]2C(=O)O[C@@H](c3ccccc3)[C@@H](c3ccccc3)N2[C@@H](c2ccc(O)cc2)[C@]12C(=O)Nc1ccc(C#CC3(O)CCCCCC3)cc12	0.359 (inactive)	0.354	2.63 (inactive)	-0.436 (inactive)	0.67 (inactive)	-1.08 (inactive)	1.54	0.487 (inactive)	-0.429 (inactive)	-2.14
COCCOC(=O)N1C(=O)[C@@]2(c3cc(C#CCNC(N)=O)ccc31)[C@H](C(N)=O)[C@H]1C(=O)O[C@H](c3ccccc3)[C@H](c3ccccc3)N1[C@@H]2c1ccc(OCCO)cc1	-0.618 (inactive)	-0.41	6.81 (inactive)	1.02 (inactive)	-0.0934 (inactive)	0.237 (inactive)	-0.575	1.8 (inactive)	1.04 (inactive)	0.0625
